Assay results from PubChem BioAssay (Tox21).
Inconclusive results are not listed. Where a call stands in place of a potency, no number is given. Unmarked numbers belong to inactive results. Activity calls are given as the source filed them. Calls come from the whole dose curve; as a rule, active = well fitted curve in the direction sought with a large enough effect in the repeat runs; inconclusive = weak or mixed curves; inactive = no such curve, though single readings can be large; an effect the other way counts as inactive or inconclusive.

Legend:
[1] = target: Nuclear receptor subfamily 1 group I member 2 (Homo sapiens) (UniProt O75469); assay: Human pregnane X receptor (PXR) small molecule agonists, qHTS assay (AID 1346982); note: nearly all actives have a fitted effect of over 35% in size; note: potency is the fitted concentration of half-maximal effect
Method in brief: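 PXR-Luc HepG2 reporter cells (CYP3A4-driven luciferase) in 5% charcoal-stripped FBS medium, plated 5 h before compound addition, then treated 24 h at 37C. Luciferase read by ONE-Glo luminescence after 30 min at room temperature.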

[2] = target: Nuclear receptor subfamily 1 group I member 2 (Rattus norvegicus) (UniProt Q9R1A7); assay: Rat pregnane X receptor (rPXR) activation by small molecules, qHTS assay (AID 1346983); settings: rPXR luciferase reporter cells, One-Glo luminescence, 24 h; stronger effect = higher value; note: nearly all actives have a fitted effect of over 20% in size
Method in brief: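 Luminescent readout (One-Glo luciferase, 30 min room temperature) followed 24 hr compound treatment at 37 C of rPXR cells plated 2,000 per well and preincubated 5hr; qHTS format with compounds delivered in DMSO.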

[3] = target: Nuclear receptor subfamily 1 group I member 2 (Homo sapiens) (UniProt O75469); assay: Human pregnane X receptor (PXR) activation by small molecules, qHTS assay (AID 1346985); note: nearly all actives have a fitted effect of over 40% in size; note: potency is the fitted concentration of half-maximal effect
Method in brief: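 DPX-2 cells (HepG2 co-transfected with a PXR response element and a CYP3A4-promoter luciferase construct) were seeded at 2,000 per well, rested 5 hr at 37C, then exposed to DMSO-dissolved compounds for 24 hr. Activation was read as luciferase luminescence.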

[4] = target: Cytochrome P450 2D6 (Homo sapiens) (UniProt P10635); assay: Cytochrome P450 Family 2 Subfamily D Member 6 (CYP2D6) small molecule antagonists: luciferase reporter qHTS assay (AID 1671196); note: nearly all actives have a fitted effect of over 50% in size; note: potency is the fitted concentration of half-maximal effect; for activity change, negative = inhibition: series mostly up to about 120 µM
Method in brief: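 Cell-free P450-Glo system: CYP2D6 with proluciferin substrate was pre-incubated with compound for 10 min, then reacted with NADPH regeneration for 1 h at room temperature. Luciferin product was detected after 20 min, and data were reported as relative luminescence units.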

[5] = target: Cytochrome P450 2C19 (Homo sapiens) (UniProt P33261); assay: Cytochrome P450 Family 2 Subfamily C Member 19 (CYP2C19) small molecule antagonists: luciferase reporter qHTS assay (AID 1671197); note: series mostly up to about 120 µM; nearly all actives have a fitted effect of over 65% in size
Method in brief: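 Enzyme-substrate mix with proluciferin substrate (P450-Glo CYP2C19 system) preincubated with compounds 10 min at room temperature; NADPH regeneration solution added, 37C for 1 h; detection reagent stops reaction, luminescence read after 20 min. Ketoconazole positive control.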

[6] = target: Cytochrome P450 2C9 (Homo sapiens) (UniProt P11712); assay: Cytochrome P450 Family 2 Subfamily C Member 9 (CYP2C9) small molecule antagonists: luciferase reporter qHTS assay (AID 1671198); note: series mostly up to about 120 µM; nearly all actives have a fitted effect of over 50% in size
Method in brief: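 Enzyme-substrate mix preincubated with compound 10 min at room temperature; reaction started with NADPH regeneration solution, 1 h 37C. Luminescent luciferin product read after 20 min detection reagent.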

[7] = target: Cytochrome P450 1A2 (Homo sapiens) (UniProt P05177); assay: Cytochrome P450 Family 1 Subfamily A Member 2 (CYP1A2) small molecule antagonists: luciferase reporter qHTS assay (AID 1671199); note: series mostly up to about 120 µM; nearly all actives have a fitted effect of over 50% in size
Method in brief: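 P450-Glo CYP1A2 enzyme–proluciferin substrate mix with compound 10 min at room temperature, then NADPH regeneration 1 h at room temperature. Luciferin detection reagent added, luminescence read after 20 min; furafylline positive control.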

[8] = target: Cytochrome P450 3A4 (Homo sapiens) (UniProt P08684); assay: Cytochrome P450 Family 3 Subfamily A Member 4 (CYP3A4) small molecule antagonists: luciferase reporter qHTS assay (AID 1671201); note: nearly all actives have a fitted effect of over 50% in size; note: potency is the fitted concentration of half-maximal effect; for activity change, negative = inhibition: series mostly up to about 120 µM
Method in brief: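 Room-temperature assay throughout: 10 min compound–enzyme/substrate preincubation, 1 h reaction after NADPH regeneration solution, 20 min detection. Luciferin formed from proluciferin substrate is quantified by luminescence.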

[9] = target: Voltage-gated inwardly rectifying potassium channel KCNH2 (Homo sapiens) (UniProt Q12809); assay: Human Ether-a-go-go-Related Gene (hERG) channel small molecule antagonists: fluorescence cell-based qHTS assay (AID 1671200)
Method in brief: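 Cell line hERG-U2OS; dye FluxOR II, 1 h RT dark; Tl+ stimulus; ex 480/em 540 nm, read each second for 2 min.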

Sequence of Cytochrome P450 2D6 (Homo sapiens) (P10635 whole entry, looked up): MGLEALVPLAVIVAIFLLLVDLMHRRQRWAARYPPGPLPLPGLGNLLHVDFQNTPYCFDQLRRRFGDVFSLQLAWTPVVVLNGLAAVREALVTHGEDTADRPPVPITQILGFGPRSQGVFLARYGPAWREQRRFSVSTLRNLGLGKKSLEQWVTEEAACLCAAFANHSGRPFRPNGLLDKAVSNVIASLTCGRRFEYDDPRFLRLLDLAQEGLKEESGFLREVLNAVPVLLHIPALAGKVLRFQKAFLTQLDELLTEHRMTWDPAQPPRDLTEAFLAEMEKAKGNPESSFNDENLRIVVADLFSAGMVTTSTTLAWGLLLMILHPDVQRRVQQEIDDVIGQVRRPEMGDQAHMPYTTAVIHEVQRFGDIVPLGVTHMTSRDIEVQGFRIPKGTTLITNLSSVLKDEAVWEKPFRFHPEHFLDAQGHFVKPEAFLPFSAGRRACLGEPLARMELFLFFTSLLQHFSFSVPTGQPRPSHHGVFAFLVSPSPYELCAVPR
Sequence of Cytochrome P450 2C19 (Homo sapiens) (P33261 whole entry, looked up): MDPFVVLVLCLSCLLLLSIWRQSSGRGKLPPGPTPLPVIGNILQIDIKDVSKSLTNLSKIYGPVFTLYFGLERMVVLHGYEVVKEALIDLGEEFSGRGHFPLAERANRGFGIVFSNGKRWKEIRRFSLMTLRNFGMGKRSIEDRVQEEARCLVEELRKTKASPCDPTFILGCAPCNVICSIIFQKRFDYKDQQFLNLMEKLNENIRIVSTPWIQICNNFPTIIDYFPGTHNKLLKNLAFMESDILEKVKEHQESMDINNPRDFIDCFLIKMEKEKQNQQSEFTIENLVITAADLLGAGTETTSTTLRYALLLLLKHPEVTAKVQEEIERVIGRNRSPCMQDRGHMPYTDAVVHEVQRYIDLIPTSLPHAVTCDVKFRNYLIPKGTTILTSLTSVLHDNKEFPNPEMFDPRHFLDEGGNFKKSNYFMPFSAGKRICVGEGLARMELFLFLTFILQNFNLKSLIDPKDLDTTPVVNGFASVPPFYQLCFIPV
Sequence of Cytochrome P450 3A4 (Homo sapiens) (P08684 whole entry, looked up): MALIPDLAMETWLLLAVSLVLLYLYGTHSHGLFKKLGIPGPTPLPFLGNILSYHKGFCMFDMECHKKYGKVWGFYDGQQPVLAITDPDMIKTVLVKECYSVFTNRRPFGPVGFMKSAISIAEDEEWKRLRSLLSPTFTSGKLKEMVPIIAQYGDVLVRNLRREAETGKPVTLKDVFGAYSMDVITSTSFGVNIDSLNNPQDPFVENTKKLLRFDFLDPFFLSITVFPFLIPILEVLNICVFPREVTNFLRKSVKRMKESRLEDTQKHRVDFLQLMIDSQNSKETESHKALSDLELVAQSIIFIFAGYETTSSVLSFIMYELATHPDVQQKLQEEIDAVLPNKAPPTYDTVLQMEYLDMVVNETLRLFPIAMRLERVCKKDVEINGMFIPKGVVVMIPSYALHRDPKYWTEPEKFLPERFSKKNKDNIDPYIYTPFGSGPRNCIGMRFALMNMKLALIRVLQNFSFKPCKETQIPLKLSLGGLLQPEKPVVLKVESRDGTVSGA
Sequence of Nuclear receptor subfamily 1 group I member 2 (Homo sapiens) (O75469 whole entry, looked up): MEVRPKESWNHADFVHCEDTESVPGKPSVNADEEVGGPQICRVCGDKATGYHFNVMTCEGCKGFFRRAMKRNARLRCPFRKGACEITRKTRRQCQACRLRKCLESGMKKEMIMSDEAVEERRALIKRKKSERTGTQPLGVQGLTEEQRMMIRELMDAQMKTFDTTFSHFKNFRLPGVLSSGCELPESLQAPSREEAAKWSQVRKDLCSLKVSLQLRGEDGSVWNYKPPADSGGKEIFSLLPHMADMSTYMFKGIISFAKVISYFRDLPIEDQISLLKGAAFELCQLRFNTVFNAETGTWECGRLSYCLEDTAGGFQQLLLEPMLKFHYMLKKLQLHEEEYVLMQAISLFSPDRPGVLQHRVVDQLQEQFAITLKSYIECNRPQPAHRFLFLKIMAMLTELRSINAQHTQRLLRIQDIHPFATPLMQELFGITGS
Sequence of Voltage-gated inwardly rectifying potassium channel KCNH2 (Homo sapiens) (Q12809 whole entry, looked up): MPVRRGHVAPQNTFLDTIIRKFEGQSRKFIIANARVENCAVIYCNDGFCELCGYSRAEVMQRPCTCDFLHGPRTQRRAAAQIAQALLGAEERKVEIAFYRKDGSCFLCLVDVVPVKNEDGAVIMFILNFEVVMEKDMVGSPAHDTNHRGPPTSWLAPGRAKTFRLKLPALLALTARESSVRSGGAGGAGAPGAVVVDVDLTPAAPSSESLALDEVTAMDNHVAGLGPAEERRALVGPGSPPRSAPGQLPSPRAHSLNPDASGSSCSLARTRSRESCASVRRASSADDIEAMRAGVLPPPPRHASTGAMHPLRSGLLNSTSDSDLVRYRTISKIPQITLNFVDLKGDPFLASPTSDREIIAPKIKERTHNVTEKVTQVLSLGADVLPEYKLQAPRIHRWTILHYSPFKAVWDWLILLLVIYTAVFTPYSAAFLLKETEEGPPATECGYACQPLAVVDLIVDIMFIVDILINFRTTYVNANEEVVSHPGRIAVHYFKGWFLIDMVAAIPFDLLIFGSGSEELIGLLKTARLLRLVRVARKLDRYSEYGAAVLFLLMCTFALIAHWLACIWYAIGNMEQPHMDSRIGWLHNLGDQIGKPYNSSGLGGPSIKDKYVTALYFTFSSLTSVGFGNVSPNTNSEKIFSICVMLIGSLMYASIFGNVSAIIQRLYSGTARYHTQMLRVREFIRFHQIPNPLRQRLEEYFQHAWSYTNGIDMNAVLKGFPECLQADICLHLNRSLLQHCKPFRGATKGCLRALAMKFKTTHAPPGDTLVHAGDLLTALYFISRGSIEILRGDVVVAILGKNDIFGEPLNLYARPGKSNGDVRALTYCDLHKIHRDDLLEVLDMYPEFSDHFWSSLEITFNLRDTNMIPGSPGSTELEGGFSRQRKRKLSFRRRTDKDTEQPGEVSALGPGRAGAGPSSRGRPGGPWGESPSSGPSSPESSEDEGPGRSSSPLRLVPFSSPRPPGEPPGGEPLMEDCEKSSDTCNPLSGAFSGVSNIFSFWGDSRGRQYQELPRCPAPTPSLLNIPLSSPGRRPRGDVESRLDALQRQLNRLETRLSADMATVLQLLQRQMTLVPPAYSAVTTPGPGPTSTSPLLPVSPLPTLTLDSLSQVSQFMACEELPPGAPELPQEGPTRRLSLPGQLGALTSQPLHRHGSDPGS
Sequence of Cytochrome P450 1A2 (Homo sapiens) (P05177 whole entry, looked up): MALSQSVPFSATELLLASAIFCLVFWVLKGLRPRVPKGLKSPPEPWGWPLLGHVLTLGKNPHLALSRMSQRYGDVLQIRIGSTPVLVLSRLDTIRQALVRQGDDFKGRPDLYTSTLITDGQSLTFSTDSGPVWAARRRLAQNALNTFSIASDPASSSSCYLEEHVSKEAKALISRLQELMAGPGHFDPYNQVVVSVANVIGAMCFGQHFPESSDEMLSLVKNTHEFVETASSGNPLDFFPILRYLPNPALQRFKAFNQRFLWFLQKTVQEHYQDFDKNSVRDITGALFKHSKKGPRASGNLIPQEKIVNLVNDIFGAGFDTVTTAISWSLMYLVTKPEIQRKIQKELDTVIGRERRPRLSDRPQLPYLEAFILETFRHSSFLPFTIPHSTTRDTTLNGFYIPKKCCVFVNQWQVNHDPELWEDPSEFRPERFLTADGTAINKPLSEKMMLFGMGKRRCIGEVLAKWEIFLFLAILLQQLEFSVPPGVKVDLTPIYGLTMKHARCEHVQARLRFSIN
Sequence of Cytochrome P450 2C9 (Homo sapiens) (P11712 whole entry, looked up): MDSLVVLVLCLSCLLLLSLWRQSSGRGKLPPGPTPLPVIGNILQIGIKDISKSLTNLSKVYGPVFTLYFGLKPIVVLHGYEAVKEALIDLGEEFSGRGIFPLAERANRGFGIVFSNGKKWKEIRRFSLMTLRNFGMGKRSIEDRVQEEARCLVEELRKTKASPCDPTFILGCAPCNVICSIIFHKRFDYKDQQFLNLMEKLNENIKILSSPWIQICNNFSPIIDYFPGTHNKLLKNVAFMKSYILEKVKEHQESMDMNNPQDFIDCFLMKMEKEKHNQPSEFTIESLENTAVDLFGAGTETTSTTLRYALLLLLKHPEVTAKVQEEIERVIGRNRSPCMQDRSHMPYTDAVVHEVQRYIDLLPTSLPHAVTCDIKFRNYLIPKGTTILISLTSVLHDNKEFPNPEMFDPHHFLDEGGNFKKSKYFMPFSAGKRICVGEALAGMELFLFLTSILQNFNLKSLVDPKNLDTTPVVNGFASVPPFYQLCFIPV
Sequence of Nuclear receptor subfamily 1 group I member 2 (Rattus norvegicus) (Q9R1A7 whole entry, looked up): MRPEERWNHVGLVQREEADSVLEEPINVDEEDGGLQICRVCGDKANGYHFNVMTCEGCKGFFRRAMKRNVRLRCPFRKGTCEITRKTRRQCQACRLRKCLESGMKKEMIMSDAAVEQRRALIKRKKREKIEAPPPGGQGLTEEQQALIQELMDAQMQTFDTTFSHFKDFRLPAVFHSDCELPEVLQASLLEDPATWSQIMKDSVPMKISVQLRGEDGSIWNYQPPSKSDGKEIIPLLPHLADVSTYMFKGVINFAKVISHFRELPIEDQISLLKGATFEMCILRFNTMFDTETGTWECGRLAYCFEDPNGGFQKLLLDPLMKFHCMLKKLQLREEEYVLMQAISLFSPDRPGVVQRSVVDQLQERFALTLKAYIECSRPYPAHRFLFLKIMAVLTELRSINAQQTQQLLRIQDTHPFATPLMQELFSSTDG

Q: What does the source list for `C=CCN1C[C@H](C(=O)N(CCCN(C)C)C(=O)NCC)C[C@@H]2c3cccc4[nH]cc(c34)C[C@H]21`?
A: Potency [1]: 29.8 µM (active); max activation [2]: -1.45%; Potency [3]: 15.8 µM (active); Potency [4]: 2.45 µM (active); Potency [5]: inactive; Potency [6]: inactive; Potency [7]: inactive; Potency [8]: 0.977 µM (active)

Q: For `O=S(=O)(O)c1ccc2c(N=Nc3ccc(S(=O)(=O)O)c4ccccc34)c(O)c(S(=O)(=O)O)cc2c1`, which activation [1] is on record?
A: 1.28% [at 8.39 µM]

Q: What about the max activation [2] of the same compound?
A: -9.86%

Q: What about the Potency [3] of the same compound?
A: inactive

Q: What about the activity change, negative = inhibition [4] of the same compound?
A: -11.1% [at 10.5 µM]

Q: And the activity change, negative = inhibition [6]?
A: -3.9% [at 10.5 µM]

Q: What about the activity change, negative = inhibition [7] of the same compound?
A: -17.3% [at 10.5 µM]

Q: And the activity change, negative = inhibition [8]?
A: 1.51% [at 10.5 µM]

Q: Which Potency [1] does the source give for `CC1(C)Oc2ccc(C#N)cc2[C@@H](N2CCCC2=O)[C@@H]1O` here?
A: inactive

Q: What about the max activation [2] of the same compound?
A: 0.645%

Q: And the Potency [3]?
A: inactive

Q: What about the Potency [4] of the same compound?
A: inactive

Q: And the Potency [5]?
A: inactive

Q: What about the Potency [9] of the same compound?
A: inactive

Q: What about the Potency [8] of the same compound?
A: inactive

Q: With `Nc1nc(-c2ccccc2)c(Br)c(=O)[nH]1` as the compound, how does the Potency [1] read?
A: inactive

Q: What about the max activation [2] of the same compound?
A: -0.177%

Q: And the Potency [3]?
A: inactive

Q: What about the Potency [4] of the same compound?
A: inactive

Q: And the Potency [6]?
A: inactive

Q: What about the Potency [7] of the same compound?
A: inactive

Q: And the Potency [9]?
A: inactive

Q: What about the Potency [8] of the same compound?
A: inactive

Q: Which activation [1] does the source give for `N[C@@H](CSCCCO)C(=O)O` here?
A: -4.99% [at 19 µM]

Q: What about the max activation [2] of the same compound?
A: -2.52%

Q: And the Potency [3]?
A: inactive

Q: What about the activity change, negative = inhibition [4] of the same compound?
A: -4.36% [at 23.6 µM]

Q: And the activity change, negative = inhibition [6]?
A: 4.77% [at 23.6 µM]

Q: What about the activity change, negative = inhibition [7] of the same compound?
A: 12.2% [at 23.6 µM]

Q: What about the activity change, negative = inhibition [8] of the same compound?
A: 15.6% [at 23.6 µM]

Q: For `CC1CCc2c(N3CCC(O)CC3)c(F)cc3c(=O)c(C(=O)O)cn1c23` (configuration not stated), which Potency [1] is on record?
A: inactive

Q: What about the max activation [2] of the same compound?
A: -2.67%

Q: And the Potency [3]?
A: inactive

Q: And the Potency [4]?
A: inactive

Q: And the Potency [7]?
A: inactive

Q: And the Potency [9]?
A: inactive

Q: What about the Potency [8] of the same compound?
A: inactive

Q: How did the Potency [1] turn out when `CCCC(=O)Nc1ccc(OCC(O)CNC(C)C)c(C(C)=O)c1` (configuration not stated) was run?
A: inactive

Q: What about the max activation [2] of the same compound?
A: -1.06%

Q: What about the Potency [3] of the same compound?
A: inactive

Q: And the Potency [5]?
A: inactive

Q: What about the Potency [8] of the same compound?
A: inactive

Q: With `OC[C@H]1O[C@@H](O[C@@H]2[C@@H](CO)O[C@](O)(CO)[C@H]2O)[C@H](O)[C@@H](O)[C@H]1O` as the compound, how does the Potency [1] read?
A: inactive

Q: And the max activation [2]?
A: -1.58%

Q: What about the Potency [3] of the same compound?
A: inactive

Q: And the Potency [4]?
A: inactive

Q: What about the Potency [5] of the same compound?
A: inactive

Q: What about the Potency [6] of the same compound?
A: inactive

Q: What about the Potency [7] of the same compound?
A: inactive

Q: What about the Potency [9] of the same compound?
A: inactive

Q: And the Potency [8]?
A: inactive

Q: What does the source list for `c1ccc2c(CC3=NCCN3)cccc2c1`?
A: Potency [1]: inactive; max activation [2]: 14.1%; Potency [3]: inactive; Potency [4]: 9.77 µM (active); Potency [5]: inactive; Potency [6]: inactive; Potency [7]: inactive; Potency [9]: inactive; Potency [8]: inactive

Q: Which results are given for `COc1ccc2c(c1)c1c3n2CCN(C)C3=NCC1`?
A: Potency [1]: inactive; max activation [2]: 5.26%; Potency [3]: inactive; Potency [4]: 15.5 µM (active); Potency [5]: inactive; Potency [6]: inactive; Potency [9]: inactive; Potency [8]: inactive

Q: Which results are given for `N[C@@H](Cc1ccc(O)cc1)C(=O)O`?
A: activation [1]: -5.23% [at 8.39 µM]; max activation [2]: 3.66%; Potency [3]: inactive

Q: Which Potency [1] does the source give for `CCCCOC(=O)C(C)O` (configuration not stated) here?
A: inactive

Q: And the Potency [4]?
A: inactive

Q: And the Potency [5]?
A: inactive

Q: And the Potency [6]?
A: inactive

Q: What about the Potency [7] of the same compound?
A: inactive

Q: And the Potency [9]?
A: inactive

Q: And the Potency [8]?
A: inactive

Q: For `C/C=C(\C)C(C)=O`, which Potency [1] is on record?
A: inactive

Q: And the Potency [4]?
A: inactive

Q: And the Potency [5]?
A: inactive

Q: What about the Potency [6] of the same compound?
A: inactive

Q: And the Potency [7]?
A: inactive

Q: What about the Potency [9] of the same compound?
A: inactive

Q: And the Potency [8]?
A: inactive
